# Reference: article PMC11062922 (Nature Chemical Biology, 2023)
# Like-named read-outs stand apart in the source and are kept apart here.
# Experiments:
# Set-up in all cases: species or system human, MV4-11 + K-562 + COLO205 + SK-N-BE2 + OVCAR-8
# [1] = test system: CLK1; settings: read-out: apparent Kd, n = 1
# [2] = test system: CLK4; settings: read-out: apparent Kd, compound concentrations: 100 nM and 1000 nM (sheet 'Samples'), n = 1
# [3] = test system: GAK; settings: read-out: apparent Kd; compound concentrations: 100 nM and 1000 nM (sheet 'Samples'), CATDS: 0.13551111713290001; n = 1
# [4] = test system: MAPK8; settings: read-out: apparent Kd; compound concentrations: 100 nM and 1000 nM (sheet 'Samples'), CATDS: 0.168882234188796; n = 1
# [5] = test system: MAPK9; settings: read-out: apparent Kd; compound concentrations: 100 nM and 1000 nM (sheet 'Samples'), CATDS: 0.14872410543912701; n = 1
# [6] = test system: TTK; settings: read-out: apparent Kd; compound concentrations: 100 nM and 1000 nM (sheet 'Samples'), CATDS: 0.53372982121950996; n = 1
# [7] = test system: DYRK1A; settings: read-out: apparent Kd, n = 1
# [8] = test system: JAK2; settings: read-out: apparent Kd; compound concentrations: 100 nM and 1000 nM (sheet 'Samples'), CATDS: 0.15367863363527601; n = 1
# [9] = test system: PTK2; settings: read-out: apparent Kd, compound concentrations: 100 nM and 1000 nM (sheet 'Samples'), n = 1
# [10] = test system: RPS6KA1; settings: read-out: apparent Kd; compound concentrations: 100 nM and 1000 nM (sheet 'Samples'), CATDS: 9.5788061874141406E-2; n = 1
# [11] = test system: RPS6KA3; settings: read-out: apparent Kd; compound concentrations: 100 nM and 1000 nM (sheet 'Samples'), CATDS: 9.4623993582158103E-2; n = 1
# [12] = test system: NEK3; settings: read-out: apparent Kd; compound concentrations: 100 nM and 1000 nM (sheet 'Samples'), CATDS: 0.168041576676878; n = 1
# [13] = test system: PIK3CG; settings: read-out: apparent Kd; compound concentrations: 100 nM and 1000 nM (sheet 'Samples'), CATDS: 0.474922434423799; n = 1
# [14] = test system: FER; settings: read-out: apparent Kd, compound concentrations: 100 nM and 1000 nM (sheet 'Samples'), n = 1
# [15] = test system: IGF1R; settings: read-out: apparent Kd, compound concentrations: 100 nM and 1000 nM (sheet 'Samples'), n = 1
# [16] = test system: INSR; settings: read-out: apparent Kd, compound concentrations: 100 nM and 1000 nM (sheet 'Samples'), n = 1
# [17] = test system: PLK1; settings: read-out: apparent Kd, compound concentrations: 100 nM and 1000 nM (sheet 'Samples'), n = 1
# [18] = test system: FES; settings: read-out: apparent Kd; compound concentrations: 100 nM and 1000 nM (sheet 'Samples'), CATDS: 0.141762780842772; n = 1
# [19] = test system: GSK3B; settings: read-out: apparent Kd; compound concentrations:100 nM and 1000 nM (sheet 'Samples'); n = 1
# [20] = test system: GSK3A; settings: read-out: apparent Kd; compound concentrations:100 nM and 1000 nM (sheet 'Samples'); n = 1
# [21] = test system: CLK2; settings: read-out: apparent Kd; compound concentrations: 100 nM and 1000 nM (sheet 'Samples'), CATDS: 1; n = 1
# [22] = test system: CSNK2A1;CSNK2A3; settings: read-out: apparent Kd; compound concentrations: 100 nM and 1000 nM (sheet 'Samples'), CATDS: 0.28521766566088902; n = 1
# [23] = test system: CSNK2A2; settings: read-out: apparent Kd; compound concentrations: 100 nM and 1000 nM (sheet 'Samples'), CATDS: 0.32436684951211903; n = 1
# [24] = test system: ILK; settings: read-out: apparent Kd; compound concentrations: 100 nM and 1000 nM (sheet 'Samples'), CATDS: 0.22050260792915999; n = 1
# [25] = test system: IRAK3; settings: read-out: apparent Kd; compound concentrations: 100 nM and 1000 nM (sheet 'Samples'), CATDS: 0.257263100547858; n = 1
# [26] = test system: RET; settings: read-out: apparent Kd; compound concentrations: 100 nM and 1000 nM (sheet 'Samples'), CATDS: 0.29305960370360601; n = 1
# [27] = compound concentrations:100 nM and 1000 nM (sheet 'Samples')
smiles,measurement,setting,value
CNc1nc(Nc2ccc(C(=O)N3CCOCC3)cc2OC)nc2[nH]cc(Cl)c12 [JH-II-127],potency estimated from few doses,"[1]; compound concentrations: 100 nM and 1000 nM (sheet 'Samples'), CATDS: 0.13184639507044499",1090 nM
same,potency estimated from few doses,[2]; CATDS: 0.153440234991533,722 nM
same,potency estimated from few doses,[3],1000 nM
same,potency estimated from few doses,[4],575 nM
same,potency estimated from few doses,[5],781 nM
same,potency estimated from few doses,[6],76.1 nM
CCCNC(=O)c1ccc(Nc2ncc(C(F)(F)F)c(Nc3ccccc3C(C)=O)n2)c(Br)c1 [BI00801818],potency estimated from few doses,"[1]; compound concentrations: 100 nM and 1000 nM (sheet 'Samples'), CATDS: 0.21092266840342",154 nM
same,potency estimated from few doses,[2]; CATDS: 0.13004922294711499,524 nM
same,potency estimated from few doses,"[7]; compound concentrations: 100 nM and 1000 nM (sheet 'Samples'), CATDS: 0.12917753556196801",534 nM
same,potency estimated from few doses,[8],330 nM
same,potency estimated from few doses,[9]; CATDS: 0.76143962131213405,11.3 nM
same,potency estimated from few doses,[10],1590 nM
same,potency estimated from few doses,[11],1690 nM
CC(C)C(=O)N[C@@H]1CCN(C(=O)Nc2nc3c(s2)-c2nc(-c4ccccc4Cl)ncc2CC3)C1 [BI00047804],potency estimated from few doses,"[1]; compound concentrations: 100 nM and 1000 nM (sheet 'Samples'), CATDS: 0.240445755473225",416 nM
same,potency estimated from few doses,[2]; CATDS: 0.26423272520910102,334 nM
same,potency estimated from few doses,[12],1310 nM
same,potency estimated from few doses,[13],115 nM
CNC(=O)c1ncccc1Nc1nc(Nc2cc3c(cc2OC)CCCN3C(=O)CN(C)C)nc2[nH]ccc12 [GSK2220400A],potency estimated from few doses,"[1]; compound concentrations: 100 nM and 1000 nM (sheet 'Samples'), CATDS: 0.27992821641946602",321 nM
same,potency estimated from few doses,[2]; CATDS: 0.21204627821104199,504 nM
same,potency estimated from few doses,[14]; CATDS: 0.14947425083021301,1020 nM
same,potency estimated from few doses,[15]; CATDS: 0.12946189122978499,1500 nM
same,potency estimated from few doses,[16]; CATDS: 0.154401741124819,949 nM
same,potency estimated from few doses,[17]; CATDS: 0.14661258796571799,1070 nM
COc1cc2c(cc1Nc1nc(Nc3ccsc3C(N)=O)c3cc[nH]c3n1)N(C(=O)CN(C)C)CCC2 [GSK2110236A],potency estimated from few doses,"[1]; compound concentrations: 100 nM and 1000 nM (sheet 'Samples'), CATDS: 8.2490921109223694E-2",1090 nM
same,potency estimated from few doses,[2]; CATDS: 9.1933960168397902E-2,641 nM
same,potency estimated from few doses,[14]; CATDS: 0.191525182518377,44.5 nM
same,potency estimated from few doses,[18],115 nM
same,potency estimated from few doses,[15]; CATDS: 0.28711469302714299,16.3 nM
same,potency estimated from few doses,[16]; CATDS: 0.56670438264140999,4.73 nM
same,potency estimated from few doses,[17]; CATDS: 8.4906950641747497E-2,940 nM
same,potency estimated from few doses,[9]; CATDS: 8.5472412677607995E-2,909 nM
O=c1[nH]cc(-c2ccc(O)cc2)c2sc(-c3ccncc3)cc12 [GSK1033723A],potency estimated from few doses,[1]; [27],471 nM
same,potency estimated from few doses,[7]; [27],1550 nM
same,potency estimated from few doses,[19],1220 nM
COc1ccc(CSc2nnc(-c3ccc4ncsc4c3)o2)cc1C(F)(F)F [TPKI-91],potency estimated from few doses,[1]; [27],549 nM
same,potency estimated from few doses,[20],131 nM
same,potency estimated from few doses,[19],72.5 nM
FC(F)(F)c1cccc(Nc2nccc(-c3cnn4nc(-c5ccccc5)ccc34)n2)c1 [GW819077X],potency estimated from few doses,[21],960 nM
N=C1N=C(N)S/C1=C\c1ccc2ncccc2c1 [RO4509407-000],potency estimated from few doses,[2]; CATDS: 0.20208548416979799,1310 nM
same,potency estimated from few doses,[22],612 nM
same,potency estimated from few doses,[23],488 nM
same,potency estimated from few doses,"[7]; compound concentrations: 100 nM and 1000 nM (sheet 'Samples'), CATDS: 0.224085831089785",1010 nM
COc1cc(/C=N/Nc2ncnc3c2cnn3C(C)C)ccc1O [GW644007X],potency estimated from few doses,[2]; CATDS: 0.240063768784822,1750 nM
same,potency estimated from few doses,[24],2110 nM
same,potency estimated from few doses,[25],1520 nM
same,potency estimated from few doses,[26],1190 nM
